This is a sample that favours compounds with a hit; in the whole collection about 4% have one here.
tim10-1 inh: growth inhibitors of tim10-1 mutant yeast, primary screen, luminescence, uHTS | S. cerevisiae tim10-1 ts strain growth, BacTiter-Glo, 24 h | inhibition, % at 20 µM | hit rate 2.2% among 330,000;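 active = inhibition of at least 40%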;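 note: mutant grown at 25 °C; 0% = DMSO wells with yeast and 100% = wells holding no yeast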
tim23-1 inh: growth inhibitors of tim23-1 mutant yeast, primary screen, luminescence, uHTS; S. cerevisiae tim23-1 growth, BacTiter-Glo luminescence, 24 h; inhibition, % at 20 µM; hit rate 1.3% among 330,000; AID 463212, 2010;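 active = growth inhibition of the mutant yeast at or above 50%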;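 note: temperature-sensitive mutant grown at 25 °C; plate controls were DMSO-treated mutant yeast for no effect and medium wells lacking yeast for full effect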
TIM10 inh: growth inhibitors of isogenic TIM10 control yeast, primary screen, counter-screen for tim10-1 yeast inhibitor project, luminescence, uHTS | S. cerevisiae TIM10 strain growth, BacTiter-Glo luminescence, 24 h | hit rate 1.4% among 330,000 | inhibition, % at 10 µM;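 active = inhibition of 40% or more at the single tested concentration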;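 note: wild-type TIM10 isogenic control strain grown at permissive 25 °C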
NALP1 yeast inh: NALP1 inflammasome inhibitors in reconstituted yeast, colorimetric, S. cerevisiae, triplicate retest; S. cerevisiae NALP1/ASC/caspase-1 growth, X-gal OD620, 72 h; inhibition, % at 10 µM; hit rate 0.61% among 280,000; AID 2071, 2009; in the data active = inhibition mostly above about 24%, no sharp cut-off; inactive = mostly below about 32%
NLRP3 yeast inh: NALP3 inflammasome inhibitors in reconstituted yeast, primary screen, luminescence, uHTS; Yeast reconstituted NLRP3/ASC/caspase-1, beta-gal luminescence, 24 h; inhibition, % at 10 µM; hit rate 0.39% among 330,000;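 active = inhibition of 50% or more; inactive = inhibition below 50%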;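 note: plate controls were induced DMSO wells for no effect and uninduced yeast grown without galactose for full effect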
NALP3 confirm: NALP3 inhibitors retested in yeast, confirmation, luminescence, single concentration; shares compounds with NLRP3 yeast inh; yeast expressing human NALP3; inhibition, % at 10 µM; hit rate 81% among 1,300; AID 435006, 2010; in the data active = inhibition above about 48%
Casp1-ASC yeast: CASP1-PYCARD signaling inhibition in yeast, confirmatory test, counterassay for NLRP3 inhibitor program, one-dose; shares compounds with NLRP3 yeast inh; yeast expressing Caspase-1-ASC, luminescence counter screen; inhibition, % at 10 µM; hit rate 66% among 1,000
NALP3 retest: NALP3 inhibitors in yeast, repeat test, confirmation, luminescence, single concentration, retest | shares compounds with NLRP3 yeast inh | yeast expressing human NALP3, luminescence read-out | inhibition, % at 10 µM | hit rate 53% among 1,000
* = called active by the depositor; . = no result shown. Cut-off read from the data, not from the text of the source, unless noted: active = inhibition above about 50%; inactive = the rest.

SMILES | tim10-1 inh | tim23-1 inh | TIM10 inh | NALP1 yeast inh | NLRP3 yeast inh | NALP3 confirm | Casp1-ASC yeast | NALP3 retest
CC(C)Cc1nc(SCc2cccnc2)c2c(=O)n(C)c(=O)n(C)c2n1 | 13.2 | 34.8 | -0.7 | -10.8 | 59.8* | 63.6* | 57.0* | 42.2
Cn1cccc1/C=N/NC(=O)c1cc2ccccc2cc1O | -6.4 | -4.8 | 7.3 | 14.8 | 6.8 | . | . | .
CCOC(=O)C1CCN(C(=O)CSC2=NCCS2)CC1 | 22.1 | 10.6 | 4.8 | 5.7 | -1.1 | . | . | .
COC(=O)c1ccc(N2CCOCC2)c(NC(=O)c2cccnc2)c1 | 11.2 | 13.4 | 4.9 | 9.2 | 2.2 | . | . | .
CN(C)c1ccc(/C=C(\C#N)c2ccccn2)cc1 | 28.9 | 33.0 | 29.6 | 44.4 | 51.2* | 34.5 | . | .
CCCn1c(=O)c(C(=O)NNS(=O)(=O)c2ccc(NC(=O)OC)cc2)c(O)c2ccccc21 | -18.6 | -3.1 | -0.5 | 0.2 | 19.8 | . | . | .
CCCCCOC(=O)CC(C(=O)OCCCCC)N1CCCCC1 (centres undefined) | 21.5 | 21.8 | 4.7 | 19.9 | 1.3 | . | . | .
CCOc1cc(C2Nc3ccccc3C(=O)N2c2ccccc2)c(Br)cc1OCC(=O)O (centres undefined) | 5.9 | -1.6 | -1.3 | -14.6 | -100.0 | -31.0 | . | .
FC(F)(F)c1cc(-c2ccco2)nc(NCc2cccnc2)n1 | 14.7 | 3.0 | 9.5 | 6.4 | 53.0* | 66.3* | 52.2* | 36.3
O=C(Nc1ccc2c(c1)OCO2)c1cccc(Cl)c1 | 8.6 | 42.9 | 32.3 | -11.5 | 55.7* | 57.8* | 62.2* | 60.6*
Cc1ccccc1-c1ccc(Nc2ccc(N3CCOCC3)cc2)nn1 | 1.3 | -23.4 | -10.5 | 21.3 | 63.7* | 73.7* | 59.5* | 61.5*
C=CCc1c(C)nc(C)nc1N/N=C/c1ccccc1O | 13.0 | 37.6 | 35.1 | 41.9 | 55.5* | 56.7* | 37.8 | 54.5*
Cc1ccccc1NC(=O)c1ccccc1NC(=O)c1cccs1 | 1.8 | 7.9 | 4.9 | 6.5 | 12.7 | . | . | .
O=C(N/N=C/c1ccc(C(=O)O)cc1)C(=O)N1CCCCCC1 | -18.2 | 3.0 | -4.7 | 12.8 | 19.3 | . | . | .
O=S(=O)(Nc1ncccc1O)c1ccc(Cl)cc1 | 7.7 | 10.9 | 7.1 | 2.1 | 5.9 | . | . | .
Cc1nc2sc(-c3ccccc3)cc2c(=O)n1-n1cccc1 | 3.9 | -2.9 | -4.4 | -15.4 | 51.9* | 70.8* | 57.5* | 43.8
CCCCOc1ccc(C2/C(=C(\O)c3ccc4c(c3)OCCO4)C(=O)C(=O)N2CCCN2CCOCC2)cc1 (centres undefined) | 4.6 | 7.3 | 11.0 | 18.7 | 59.5* | 54.9* | 68.3* | 53.5*
CN(CCC#N)C(=O)COC(=O)c1cc(Cl)cc(Cl)c1N | 1.1 | 11.3 | -6.9 | -2.0 | 26.9 | . | . | .
CCN(CC)c1ncnc2sc3c(c12)CCC3 | 32.7 | 34.2 | 0.4 | 16.4 | 60.9* | 64.0* | 67.2* | 57.2*
COC(=O)c1cccc(NC(=S)NC(C)C)c1 | 1.5 | 10.3 | 2.5 | 13.9 | 8.0 | . | . | .
CCC(=O)N1CCN(CCN=CC2=C(O)CC(c3ccc(OC)cc3)CC2=O)CC1 (centres undefined) | 14.5 | 20.7 | -1.2 | 39.4 | 53.1* | 35.4 | . | .
O=S(=O)(c1ccc(Cl)cc1Cl)n1ccc2cccnc21 | -13.9 | 26.6 | -21.4 | -10.5 | 72.9* | 67.1* | 65.5* | 42.6
CCOC(=O)c1cnn(-c2cccc(Cl)c2)c1N | -10.8 | -9.3 | -14.2 | 17.6 | 55.9* | 73.2* | 52.8* | 31.7
Fc1ccc(N/N=C/c2cccnc2)c(F)c1 | -128.5 | 11.0 | -1.7 | 3.2 | 37.3 | . | . | .

Assay outcomes deposited in PubChem by Sanford-Burnham Center for Chemical Genomics.
